# Columns and labels:
# Test in all cases: PBM binding z-score (relative to random genomic background probes); higher = stronger binding; sequences stand for … in GC…GCGATTGACAGCGTAGAATGAAGG
# [1] = test system: FXR:RXRa (NR concentration 270 nM, RXRa partner concentration 90 nM)
# Summary of the method: (§1)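 The probes on custom Agilent 4×180K protein-binding microarrays were double-stranded, with 34-nt variable regions bearing direct-repeat seeds, single-nucleotide variants, half-site ablations and random human genomic background sequences. Incubation lasted 1 h with ligand-free nuclear receptor dimers in PBS pH 7.4, 2% milk, 0.02% Triton X-100, 1 mM DTT, 0.2 mg/mL BSA and 0.4 mg/ml salmon testes DNA. Antibodies against each partner (one per run) detected bound dimers, and fluorescence scans were regression-normalized. Binding z-scores take the random background probes as reference.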
# [2] = test system: LXRa:RXRa (NR concentration 270 nM, RXRa partner concentration 90 nM)
# Summary of the method: as §1
# [3] = test system: LXRa homodimer (NR concentration 270 nM)
# Summary of the method: as §1
# [4] = test system: LXRb:RXRa (NR concentration 270 nM, RXRa partner concentration 90 nM)
# Summary of the method: as §1
# [5] = test system: LXRb homodimer (NR concentration 270 nM)
# Summary of the method: as §1
# [6] = test system: PPARa:RXRa (NR concentration 270 nM, RXRa partner concentration 90 nM)
# Summary of the method: as §1
# [7] = test system: PPARg:RXRa (NR concentration 180 nM, RXRa partner concentration 90 nM)
# Summary of the method: as §1
# [8] = test system: PPARg:RXRa 270nM:90nM, anti-RXR (NR concentration 270 nM, RXRa partner concentration 90 nM)
# Summary of the method: as §1
# [9] = test system: PPARg:RXRa 30nM:10nM, anti-RXR (NR concentration 30 nM, RXRa partner concentration 10 nM)
# Summary of the method: as §1
# [10] = test system: PPARg:RXRa 90nM:30nM, anti-RXR (NR concentration 90 nM, RXRa partner concentration 30 nM)
# Summary of the method: as §1
# [11] = test system: PPARg:RXRa DBDmut IVT, anti-RXR (DBD mutation: RXRa K156A/R161A, NR concentration 270 nM, RXRa partner concentration 90 nM)
# Summary of the method: as §1
# [12] = test system: PPARg:RXRa IVT, anti-PPARg (NR concentration 270 nM, RXRa partner concentration 90 nM)
# Summary of the method: as §1
# [13] = test system: PPARg DBDmut:RXRa IVT, anti-PPARg (DBD mutation: PPARg1 K132A/R137A, NR concentration 270 nM, RXRa partner concentration 90 nM)
# Summary of the method: as §1
# [14] = test system: PPARg DBDmut IVT, anti-PPARg (DBD mutation: PPARg1 K132A/R137A, NR concentration 270 nM)
# Summary of the method: as §1
# [15] = test system: PPARg homodimer (NR concentration 180 nM)
# Summary of the method: as §1
# [16] = test system: PXR:RXRa (NR concentration 270 nM, RXRa partner concentration 90 nM)
# Summary of the method: as §1
# [17] = test system: PXR homodimer (NR concentration 270 nM)
# Summary of the method: as §1
# [18] = test system: RARa:RXR (NR concentration 270 nM, RXRa partner concentration 90 nM)
# Summary of the method: as §1
# [19] = test system: RARa homodimer (NR concentration 270 nM)
# Summary of the method: as §1
# [20] = test system: RARb:RXRa (NR concentration 270 nM, RXRa partner concentration 90 nM)
# Summary of the method: as §1
Sequence,PBM binding z-score [1],PBM binding z-score [2],PBM binding z-score [3],PBM binding z-score [4],PBM binding z-score [5],PBM binding z-score [6],PBM binding z-score [7],PBM binding z-score [8],PBM binding z-score [9],PBM binding z-score [10],PBM binding z-score [11],PBM binding z-score [12],PBM binding z-score [13],PBM binding z-score [14],PBM binding z-score [15],PBM binding z-score [16],PBM binding z-score [17],PBM binding z-score [18],PBM binding z-score [19],PBM binding z-score [20]
TCGTGTAGGTTACCAATGGGGCATTCAGCTTTCT,0.486,1.81,0.0515,1.44,0.0224,1.43,-0.0806,1.21,2.25,1.67,3.06,2.01,0.246,0.154,1.17,0.375,-0.304,0.543,-0.0616,1.31
AGAACGAAGGCAATGAGTTGATAGCACGGGTGGC,-0.744,-0.976,-0.545,-0.999,-1.01,-0.613,0.809,-0.61,-0.619,-0.608,-0.602,-0.376,0.0932,-0.515,-1.7,-0.512,-0.132,-0.69,-0.881,-0.477
CGTCCAAGGGCAGAGAGGTCAGTGAATGCCGAGT,1.75,1.84,0.628,1.59,-0.506,2.5,0.642,1.19,-0.361,0.293,0.812,1.16,-1.66,-1.28,1.16,3.43,6.33,2.56,-0.0232,3.92
TAGCCTACGTCATTCAGGGGCCAGTATAGAAAGC,-0.632,-0.447,-0.497,0.157,-0.0304,-0.0175,0.374,-0.279,-0.505,-0.468,-0.459,-0.0447,0.682,0.371,0.00959,-0.22,-0.62,-0.258,-0.456,0.27
CGGCAAAGTTCAACTAAGGTAACGTAAAGCACGC,7.42,5.93,2.94,3.99,1.22,5.03,4.7,5.19,1.6,3.81,0.283,1.29,-0.451,-0.173,3.39,5.43,2.72,3.93,0.447,5.16
GTACCGAGGTGAATAGGTCGTTGATGAGTAGGCG,1.03,0.978,-0.306,0.874,-0.778,2.68,1.86,2.13,0.147,0.886,1.68,2.73,-0.652,-0.0941,1.09,0.905,-0.18,2.02,-0.153,2.03
TCTAGTTGGTCACGGATGTCACACACGACGGGTA,0.669,0.373,0.422,0.666,0.393,1.18,1.32,2.25,3.22,2.84,2.2,2.89,1.14,1.42,1.14,0.836,-0.124,0.724,0.648,1.88
TCTCGGAGGACACGACAGGTCAGAGCTCGACATC,1.13,1.51,0.823,0.827,-0.505,1.4,0.559,1.1,2.11,1.5,0.919,0.745,0.0844,-0.496,0.53,1.27,-0.142,1.6,0.0819,2.62
ATCACTAGGTAAGACTCAGTTCAGTGAAGAACGC,0.15,0.00987,0.227,-0.0165,0.239,0.147,0.394,0.383,0.287,0.0779,3.04,2.02,0.271,1.07,0.437,0.891,0.972,0.026,1.03,0.143
TCAGACAGGTGAAGGTAACTCAAGTACGCAGTCG,1.22,2.77,0.105,1.47,0.174,1.33,0.828,2.07,4.18,3.03,2.91,0.867,0.154,-0.232,0.845,0.794,0.336,0.988,0.423,1.14
GGAGCGAGGGCATTCGAGTTGATAGCATGGCGAT,0.608,1.24,-0.883,-0.106,-1.07,0.542,0.179,-0.159,-0.424,-0.195,0.18,0.079,-0.936,-1.62,-0.569,3.55,0.905,1.1,-0.544,1.75
TGTATGAGGTTATAAGATCAGGGAACGTTGCAAA,1.68,1.72,0.117,1.22,0.92,2.51,1.04,1.47,0.966,1.2,0.0132,0.98,0.426,0.745,0.994,1.1,-0.0169,1.62,0.679,1.47
TCTATTTGGTCACGGAGGTCACACACGACGGGTA,3.93,3.92,3.39,3.88,2.63,4.23,4.04,4.8,4.57,4.77,2.53,4.35,4.5,3.22,3.91,4.86,2.58,4.88,2.06,4.21
CCTACTGGGCCAAAGGTCAATGATTCCAATGCTC,4.07,4.39,2.6,4.52,0.165,6.29,12.1,10.4,10,12.8,5.3,6.73,1.6,1.78,4.39,4.46,0.657,5.75,1.53,4.5
